{
  "source": "ChEMBL document CHEMBL4888484",
  "about": "“Replenishing the malaria drug discovery pipeline: Screening and hit evaluation of the MMV Hit Generation Library 1 (HGL1) against asexual blood stage Plasmodium falciparum ,using a nano luciferase reporter read-out” (2022)",
  "note": "Among all 4,800 compounds or so, about 420 (8.8%) showed an effect of 50% or more. For the sample, strong results were picked, then their nearest neighbours and some compounds at random.",
  "data": [
    {"system": "Plasmodium falciparum", "assay": "Confirmatory screen in NF54 nanoGlo assay, in single point, at 2uM, 72h", "assay_type": "functional, Erythrocyte", "conditions": "timepoint 72 hour", "units": {"% Inhibition": "%"}, "values": [
      {"smiles": "CCCCCNC(=O)NCc1ncoc1C", "% Inhibition": -1},
      {"smiles": "COc1ccc(CN(Cc2ccncc2)CC2CCN(C3CCN(C)CC3)CC2)c(F)c1", "% Inhibition": 85},
      {"smiles": "Cc1cc(C)cc(-c2cc3nc(C)cc(N4CCC(C(=O)NCc5cccc(F)c5)CC4)n3n2)c1", "% Inhibition": 79},
      {"smiles": "O=S(=O)(Nc1cccc(-c2nnc3n2CCC3)c1)c1ccc2c(c1)OCCCO2", "% Inhibition": -12},
      {"smiles": "CN(C)/C=C/c1cc(C#N)c(C#N)cc1Br", "% Inhibition": -4},
      {"smiles": "Cc1ccc(CC(=O)N2CCC(NC(=O)OC(C)(C)C)CC2C)o1", "note": "(stereo not given)", "% Inhibition": -7},
      {"smiles": "O=C(CNC(=O)c1ccc(C(F)(F)F)cc1)Nc1cnc2c(c1)COCC2", "% Inhibition": -1},
      {"smiles": "c1cc(-c2noc(C3CC3)n2)nc(N2CCNCC2)n1", "% Inhibition": -12},
      {"smiles": "O=C(CCc1nc(CN2CCN(S(=O)(=O)c3ccc(F)cc3)CC2)no1)N1CCCC1", "% Inhibition": -4},
      {"smiles": "Cc1nc(Cc2nc(O)cs2)sc1C", "% Inhibition": -20},
      {"smiles": "CCC(=O)N(CCN(C)C)Cc1c(-c2ccccc2)noc1N1CCCCC1", "% Inhibition": 10},
      {"smiles": "CCC(=O)N1CCN(c2cc(Nc3ccc(C)cc3)nc(C)n2)CC1", "% Inhibition": -1},
      {"smiles": "Cc1ccc(COc2cccc(CNC3CC3)c2)cc1", "% Inhibition": -7},
      {"smiles": "COc1ccc(-c2cc(C(=O)N[C@H]3CCN(c4ccc(=O)[nH]n4)C3)c(C)n2C)cc1", "% Inhibition": 69},
      {"smiles": "Cc1nc2ccccc2n1CC1CCCN1C(=O)C1CCc2cccnc21", "note": "(stereo not given)", "% Inhibition": -7},
      {"smiles": "Nc1cc(C(F)(F)F)c(Br)cc1Br", "% Inhibition": -16},
      {"smiles": "CCn1ccnc1C(=O)Nc1ccc(OC)nc1", "% Inhibition": -6},
      {"smiles": "COCCN(CC1CN(Cc2cccs2)CC1c1cccc(F)c1)C(=O)C(C)C", "note": "(stereo not given)", "% Inhibition": -3},
      {"smiles": "CCOC(=O)c1cc(NC(=O)C(C)(C)NC(=O)OC(C)(C)C)c(F)cc1C", "% Inhibition": -2},
      {"smiles": "Cc1cc(-n2nnc3ccccc32)nc(C)n1", "% Inhibition": 4},
      {"smiles": "O=C(c1nc(-c2cccs2)cs1)N1CCN(c2ccccc2)CC1", "% Inhibition": -15},
      {"smiles": "O=C(Nc1cc(N2CCCS2(=O)=O)ccc1O)c1cccc(Oc2cccc(C(F)(F)F)c2)c1", "% Inhibition": 100},
      {"smiles": "c1ccc(CCNc2nc(-c3ccccn3)cs2)cc1", "% Inhibition": 12},
      {"smiles": "O=C(NCCc1c(Cl)cccc1Cl)[C@@H]1CCCc2[nH]cnc21", "% Inhibition": -2},
      {"smiles": "CC1(C)NC(=O)CC[C@@H]1NC1CC(c2cccc(F)c2)C1", "note": "(stereo not given in full)", "% Inhibition": 5},
      {"smiles": "CC(C)n1nccc1NC(=O)c1c[nH]c2ccc(F)cc2c1=O", "% Inhibition": -1},
      {"smiles": "FC(F)Oc1ccc(-c2c[n+](-c3cccc(C(F)(F)F)c3)c3n2CCCCC3)cc1", "% Inhibition": 44},
      {"smiles": "CCOc1cc(CNCCCn2ccnc2)ccc1OCc1ccccc1", "% Inhibition": 21},
      {"smiles": "O=C(Nc1ccc(N2CCC(N3CCCCC3)CC2)cc1C(=O)O)c1ccccc1Cl", "% Inhibition": 4},
      {"smiles": "CCOC(=O)N1CCN(C(=O)C2c3ccccc3C(=O)N(C3CCCCC3)C2c2ccc(OC)cc2)CC1", "note": "(stereo not given)", "% Inhibition": -4},
      {"smiles": "Cc1nn(C)c2c(N3CCOCC3)nc(C3CC3)nc12", "% Inhibition": -8},
      {"smiles": "O=C(Cc1ccccc1F)N1CC(n2cnnc2C2CCOCC2)C1", "% Inhibition": -14},
      {"smiles": "Cc1nn(-c2ccccn2)c(O)c1C(c1ccccc1)c1c(C)nn(-c2ccccn2)c1O", "% Inhibition": 90},
      {"smiles": "CCOc1nc(C)nc2cc(-c3ccccc3)n(Cc3ccccc3)c12", "% Inhibition": 0},
      {"smiles": "O=C(CCCc1ccccc1)Nc1cc(C2CC2)nn1-c1nc(-c2ccccc2)cc(=O)[nH]1", "% Inhibition": 48},
      {"smiles": "Cn1ccc2cccc(NC(=O)N3CC(C)(CO)C3)c21", "% Inhibition": 1},
      {"smiles": "CC(C)N1CCC2(CC1)N=C(c1ccc3c(c1)OCO3)C[C@@H](c1cc(Cl)ccc1O)N2", "% Inhibition": 41},
      {"smiles": "COC[C@H](NCCc1cc(F)cc2c1OCOC2)C1CC1", "% Inhibition": 63},
      {"smiles": "Clc1cccc(CNc2cc(-c3ccco3)n[nH]2)c1", "% Inhibition": -7},
      {"smiles": "O=C(CCC(=O)Nc1cccnc1)NCc1ccc2c(c1)OCO2", "% Inhibition": -2},
      {"smiles": "C=C1C(C)C2C(Cc3c[nH]c4ccccc34)NC(=O)C23C(=O)CC(O)C(O)CC(C)C/C=C/C3C1O", "note": "(stereo not given)", "% Inhibition": 44},
      {"smiles": "CC[C@@]1(C)CCCN(C(=O)Cc2c(C)noc2Cl)C1", "% Inhibition": 84},
      {"smiles": "O=C(c1cc(F)c[nH]1)N1CCN(C(=O)c2cc(F)c[nH]2)[C@@H]2CCCC[C@H]21", "% Inhibition": 13},
      {"smiles": "Cc1nn(-c2nc3ccccc3[nH]2)c(O)c1CCC(C)C", "% Inhibition": 68},
      {"smiles": "CC(C)(NCc1ccccc1Cl)C(=O)O", "% Inhibition": 4},
      {"smiles": "Cc1nn(C)c(C)c1S(=O)(=O)N1CC[C@]2(CCN(c3cccnc3)C2)C1", "% Inhibition": 1},
      {"smiles": "CNCCCNC(=O)c1ccc(Br)cc1C", "% Inhibition": 5},
      {"smiles": "CCCCC1NC(=O)N([C@@H]2CCC(=O)N[C@H]2c2ccccc2)C1=O", "note": "(stereo not given in full)", "% Inhibition": 2},
      {"smiles": "CCc1ccccc1NC(=O)c1sccc1S(=O)(=O)N1CCc2ccccc2C1", "% Inhibition": 2},
      {"smiles": "C1CCC(Nc2nc3nonc3nc2N2CCCCC2)CC1", "% Inhibition": 1},
      {"smiles": "c1ccc(-c2c[nH]c([C@H]3CCCN(c4ncnc5[nH]ncc45)C3)n2)cc1", "% Inhibition": -4},
      {"smiles": "CC(C)C(=O)N1CC[C@H](CC(=O)NCc2ccccc2)C1", "% Inhibition": -4},
      {"smiles": "Cc1csc([C@@H](C#N)C(=O)c2ccncc2)n1", "% Inhibition": -11},
      {"smiles": "O=C(Oc1cccc2cccnc12)c1ccc(-c2ccccc2)cc1", "% Inhibition": 2},
      {"smiles": "COc1ccc(S(=O)(=O)Nc2c(C)nc3ncnn3c2O)cc1", "% Inhibition": -18}
    ]}
  ]
}
